In ChEMBL document CHEMBL1157539, “Thousands of chemical starting points for antimalarial lead identification” (Nature, 2010):

Columns and labels:
Assay type in all cases: functional
Plasmodium falciparum [1] = experiment: GSK_TCMDC: Inhibition of Plasmodium falciparum 3D7 in whole red blood cells, using parasite LDH activity as an index of growth. Test compounds present at 2uM
Plasmodium falciparum [2] = experiment: GSK_TCMDC: Inhibition of Plasmodium falciparum Dd2 in whole red blood cells, using parasite LDH activity as an index of growth. Test compounds present at 2uM
HepG2 = experiment: GSK_TCMDC: Percent inhibition of human HepG2 cell line. Test compounds present at 10uM.

Row | SMILES | Inhibition (Plasmodium falciparum [1]) [%] | Inhibition (Plasmodium falciparum [2]) [%] | Inhibition (HepG2) [%]
1 | CC1(C)NC(N)=NC(=N)N1OCc1nc(N)nc(Nc2ccccc2)n1 | 98 | 0 | 3
2 | Cc1ccc(C)c(CN2CCC(CNC(=O)c3cc4ccc5cccnc5c4[nH]3)CC2)c1 | 95 | 10 | 25
3 | COc1ccc2[nH]ccc(=NN=Cc3ccncc3)c2c1 | 99 | 95 | 4
4 | O=C(/C=C/c1ccc(Cl)c(Cl)c1)NCCCCCN1CCCC(CNC(=O)Nc2ccc(Oc3ccccc3)cc2)C1 (stereo not drawn) | 99 | 6 | 26
5 | Cc1ccccc1OCC(O)CN1CCC(C2CCN(CC(O)COc3ccccc3C)CC2)CC1 (stereo not drawn) | 100 | 51 | 12
6 | Cc1nc(N)nc(N)c1OCCCOc1ccccc1Br.Cl | 94 | 96 | 57
7 | Cc1nnc(-c2cccc(Nc3ccnc4cc(-c5nccs5)ccc34)c2)o1.Cl | 95 | 89 | 38
8 | O=S(=O)(c1ccccc1OC(F)(F)F)C1CC2CCC(C1)N2S(=O)(=O)c1cccc(C(F)(F)F)c1 (stereo not drawn) | 99 | 99 | 5
9 | Nc1ccc(-c2ccc3ccnc(N)c3c2)cn1.O=C(O)C(F)(F)F | 100 | 100 | 43
10 | COc1ccc(Br)cc1C1C2C(=O)N(c3ccc(Br)cc3)C(=O)C2C2(C(=O)O)CC(OCc3ccccc3)CN12 (stereo not drawn) | 100 | 99 | 16
11 | CCCC(C)NC(=O)[C@H](CC1CCCCC1)NC(=O)c1ccc(O)c(-c2ccc(OC)cc2)c1 (stereo partly drawn) | 89 | 37 | 3
12 | N=C(N)NCCN(Cc1ccccc1)c1ccc(Cl)cc1 | 100 | 99 | 0
13 | CCCCc1cc(NCc2ccncc2)nc(Nc2cccc(OC)c2)n1 | 100 | 56 | 41
14 | Nc1c(Cl)cc(C(O)CNCCCCCCOCCc2ccc(CO)s2)cc1Cl.O=C(O)/C=C/C(=O)O (stereo not drawn) | 86 | 71 | 1
15 | Cc1ccc(CN2CCCCC(NC(=O)c3cc4ccccc4s3)C2)cc1.O=C(O)C(F)(F)F (stereo not drawn) | 94 | 8 | 9
16 | COc1ccc(C2C(C(=O)Nc3ccc(C)c(F)c3)c3cc(OC)c(OC)cc3C(=O)N2C)cc1 (stereo not drawn) | 81 | 26 | 6
17 | CN(C)c1cc(NC(=O)Nc2ccc(SC(F)(F)F)cc2)c2ccccc2n1 | 100 | 100 | 22
18 | COC(=O)Cn1c(C2CCN(CC3CCC(NC(=O)/C=C/c4ccc(Cl)c(Cl)c4)CC3)CC2)nc2ccccc21 (stereo not drawn) | 95 | 17 | 12
19 | Cc1ccc(Nc2nc(C)cc(NC3CCCC3)n2)cc1 | 100 | 89 | 33
20 | CCCNCc1ccc(-c2ccc(CN(CCOC)C(=O)/C=C/c3ccccc3C)cc2)nc1.O=C(O)C(F)(F)F | 95 | 39 | 13
21 | CCCNCc1ccc(-c2ccc(CN(CCOC)C(=O)c3ccc([N+](=O)[O-])c(C)c3)cc2)nc1.O=C(O)C(F)(F)F | 97 | 23 | 2

Row | SMILES | Inhibition (Plasmodium falciparum [1]) [%] | Inhibition (Plasmodium falciparum [2]) [%] | Inhibition (HepG2) [%]
22 | COc1ccc(CN(C)Cc2ccc(NC(=O)c3cccc4c(=O)c5cccc(C)c5[nH]c34)cc2)cc1OC | 92 | 22 | 7
23 | Cl.O=C(/C=C/c1ccc(F)cc1)NC1CCC(CCN2CCCN(c3ccc(C(F)(F)F)cn3)CC2)CC1 (stereo not drawn) | 97 | 13 | 29
24 | Cc1cc(N/N=C/c2ccccc2[N+](=O)[O-])c2ccc(F)cc2n1 | 100 | 100 | 32
25 | CCOC(=O)C(C)(C)Oc1ccc(CN(Cc2ccc(CC(C)C)cc2)C(=O)Nc2ccc(F)cc2F)c(OC)c1 | 97 | 96 | 5
26 | COc1cc(-c2cc3cc(Cl)c(Cl)cc3[nH]2)ccc1C(=O)NC1CCN(Cc2ccccc2)CC1.O=C(O)C(F)(F)F | 100 | 100 | 12
27 | COc1ccc(CNCc2ccc(F)cc2)cc1-c1ccc(S(=O)(=O)NCCN2CCCC2)cc1.O=C(O)C(F)(F)F | 91 | 25 | 38
28 | N#Cc1ccc(-c2ccc(C(=O)NCCCCN3CCC(c4ccncc4)CC3)cc2)cc1 | 94 | 16 | 34
29 | O=C(NCC1CCN(Cc2ccsc2)C1)c1cc(-c2cccc(C(F)(F)F)c2)cs1.O=C(O)C(F)(F)F (stereo not drawn) | 98 | 15 | 37
30 | CCCC(C)NC(=O)[C@H](Cc1ccccc1)NC(=O)c1ccc(O)c(-c2ccc(OC)cc2)c1 (stereo partly drawn) | 85 | 1 | 12
31 | O=C(N[C@H]1CCN(CCc2ccc(O[C@H]3CCNC3)cc2)C1)c1ccc(Cl)c(Cl)c1.O=C(O)C(F)(F)F | 96 | 5 | 18
32 | CCCOc1cc(O)c(-c2[nH]nc(C)c2Oc2ccccc2)cc1CC | 91 | 46 | 0
33 | CC(Cc1ccc(CN2CCN(Cc3ccccc3)CC2)cc1)NCC(O)c1cccc(C(F)(F)F)c1.Cl (stereo not drawn) | 97 | 98 | 51
34 | Cc1[nH]c(C)c(-c2ccc(Oc3ccc(Cl)cc3)cc2)c(=O)c1Br | 97 | 96 | 12
35 | CCC(C)NC(=O)CN1CN(c2ccccc2)C2(CCN(C(=O)c3ccc(-c4ccccc4)cc3)CC2)C1=O (stereo not drawn) | 100 | 100 | 0
36 | CCCCC(=O)Nc1nonc1-c1ccc(OCC)c(OCC)c1 | 100 | 95 | 9
37 | CCCC(C)Nc1nc(C)cc(NCCC(=O)Nc2ccc(OC)cc2)n1.O=C(O)C(F)(F)F (stereo not drawn) | 97 | 2 | 12
38 | C[C@H](Cc1ccc(Oc2ccc(C[C@@H](C)NC[C@H](O)c3cccc(Cl)c3)cc2)cc1)NC[C@H](O)c1cccc(Cl)c1.Cl | 100 | 96 | 99
39 | Cl.O=C(CCc1ccccc1)N[C@H](Cc1c[nH]c2ccccc12)C(=O)N1CCC(NCc2ccc3c(c2)Cc2ccccc2-3)CC1 | 92 | 8 | 53
40 | CCN1CCc2c1cc(C(=O)N[C@@H](Cc1ccccc1)[C@H](O)CNC(C)(C)c1cccc(C(F)(F)F)c1)cc2N1CCCCS1(=O)=O | 100 | 99 | 6
41 | CC(C)C[C@H](NC(=O)c1cc2ccccc2s1)C(=O)N[C@H]1CCN(Cc2ccc(OC[C@@H]3CCCN3C)c(Cl)c2)C1.O=C(O)C(F)(F)F | 100 | 81 | 83
42 | CC(C)C(=O)ONC1=NC(C)(C)N(OCCCOc2cc(Cl)c(Cl)cc2Cl)C(NOC(=O)C(C)C)=N1 | 92 | 93 | 64

Row | SMILES | Inhibition (Plasmodium falciparum [1]) [%] | Inhibition (Plasmodium falciparum [2]) [%] | Inhibition (HepG2) [%]
43 | CCOC(=O)c1ccc(NC(=O)N(Cc2ccc(-c3ccc(CN4CCNCC4)cc3)cc2)Cc2cccnc2)cc1.O=C(O)C(F)(F)F | 94 | 34 | 13
44 | Cl.Nc1c2ccccc2nc2cc([N+](=O)[O-])ccc12 | 98 | 26 | 92
45 | COc1ccc2c(NN=Cc3ccccc3Cl)ccnc2c1 | 99 | 46 | 10
46 | CCOC(=O)c1cnc2c(OC)cc(OC)c(Cl)c2c1Nc1cccc(C)c1C | 100 | 99 | 5
47 | CN(C)Cc1ccc(-c2ccc(NC(=O)c3ccc4c(=O)n(Cc5ccccc5)cnc4c3)cc2)cc1 | 100 | 39 | 94
48 | CCC1(CC)NC(N)=NC(=N)N1OCc1ccc(Cl)c(Cl)c1.Cl | 94 | 49 | 49
49 | COc1cc(COc2c(C)nc(N)nc2N)cc(OC)c1OC.Cl | 100 | 0 | 7
50 | Cc1ccc(-n2c(Sc3ncnc4sccc34)nnc2N2CCCC2)cc1 | 99 | 100 | 0
51 | Nc1ncnc2c1ncn2C(CO)Cc1ccc(O)cc1 (stereo not drawn) | 93 | 0 | 0
52 | COc1cc(Nc2nccc(-c3c(-c4cccc(NC(=O)c5c(F)cccc5F)c4)nn4ccccc34)n2)cc(OC)c1OC | 98 | 98 | 74
53 | Cc1ccc(-n2c(=O)c3c(n4c(SC(C)C)nnc24)-c2ccccc2CC32CCCCC2)cc1 | 95 | 88 | 8
54 | CC1CCCN(C(=O)C(C)Nc2cc(Cl)ccc2N2CCOCC2)C1 (stereo not drawn) | 100 | 96 | 0
55 | N#Cc1cccc(Nc2nccc(NCC(O)c3ccccc3C(F)(F)F)n2)c1 (stereo not drawn) | 98 | 39 | 36
56 | CCc1cn(C)c2c(N3CCCC3=O)cc(C(=O)N[C@@H](Cc3ccccc3)[C@H](O)CNC(C)(C)c3cccc(OC)c3)cc12 | 95 | 99 | 9
57 | CC1=C(C(=O)Nc2cc3cn[nH]c3cc2F)C(c2ccc(Cl)c(NS(C)(=O)=O)c2)CC(=O)N1 (stereo not drawn) | 88 | 98 | 2
58 | Nc1nccc(-c2ccc3c(/C=C/c4ccccc4)cnc(N)c3c2)n1 | 100 | 100 | 32
59 | CCC1CN2CCc3c([nH]c4ccc(OC)cc34)C2CC1CC1NCCc2cc(OC)c(OC)cc21.Cl (stereo not drawn) | 100 | 21 | 17
60 | COc1ccc(-n2nc(C(=O)NCc3ccccc3OC)c3ccccc3c2=O)cc1 | 100 | 94 | 2
61 | Cc1cccc2nc(-c3cccc(-c4ccc(CNCc5cccc(N)c5)cc4)c3)[nH]c12.O=C(O)C(F)(F)F | 100 | 93 | 19
